Sfp inh = inhibitors of Bacillus subtilis Sfp phosphopantetheinyl transferase; AID 1490; Biochemical Sfp PPTase activity, qHTS; Q9F4F7; hit rate 3.5% among 310,000; Potency, µM, for the others: largest response in the series, negative = inhibition, usual class: inhibitors;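 note: the enzyme is Sfp with the accession as filed and its product quenches rhodamine fluorescence; potency is the fitted concentration of half-maximal effect; 0% = enzyme reaction without inhibitor and -100% = no enzyme wells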
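Fluorescence-quenching assay: 15 nM Sfp-PPTase preincubated 15 min at room temperature with compound, then 5 uM rhodamine-CoA and 12.5 uM BHQ-2-labelled YbbR peptide added. Fluorescence (ex 525/em 598 nm) read at start and after 30 min; difference gives rate.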
PLK1 PBD block = blocks phosphopeptide binding to human PLK1 polo-box domain | P53350 | Plk1 PBD binding of FITC phosphopeptide, fluorescence polarization | Potency, µM, inactives show max response, negative = inhibition, hits mostly inhibitors | hit rate 2.8% among 360,000; note: potency is the fitted concentration of half-maximal effect; series mostly up to about 57 µM; nearly all actives have a fitted effect of over 65% in size
Target sequence (P53350 whole entry, looked up, the tested form may be a part): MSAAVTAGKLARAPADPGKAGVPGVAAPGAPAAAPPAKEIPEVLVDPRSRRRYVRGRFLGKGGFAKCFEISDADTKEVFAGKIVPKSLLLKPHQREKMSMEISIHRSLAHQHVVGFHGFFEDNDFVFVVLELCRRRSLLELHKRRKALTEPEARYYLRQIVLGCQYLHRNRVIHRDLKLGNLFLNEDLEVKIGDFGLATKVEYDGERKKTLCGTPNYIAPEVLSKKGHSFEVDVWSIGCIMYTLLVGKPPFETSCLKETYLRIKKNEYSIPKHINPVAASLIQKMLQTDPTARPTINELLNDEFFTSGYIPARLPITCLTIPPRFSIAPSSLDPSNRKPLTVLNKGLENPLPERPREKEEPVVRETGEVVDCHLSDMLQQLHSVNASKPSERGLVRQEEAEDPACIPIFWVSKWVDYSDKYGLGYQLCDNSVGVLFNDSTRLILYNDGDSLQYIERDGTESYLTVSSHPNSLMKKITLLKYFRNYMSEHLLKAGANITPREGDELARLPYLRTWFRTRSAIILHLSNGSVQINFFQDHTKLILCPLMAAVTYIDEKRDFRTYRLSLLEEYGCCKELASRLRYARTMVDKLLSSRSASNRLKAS
VDR inh = blocks the human vitamin D receptor. P11473. VDR-SRC2-3 peptide fluorescence polarization, 2 h. Potency, µM, inactives show max response, negative = inhibition, hits mostly inhibitors. hit rate 0.93% among 400,000. AID 504847; note: potency is the fitted concentration of half-maximal effect
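VDR–SRC2-3 interaction, FP format. Cmpds 23 nl via pintool, brief spin, 2 h ambient incubation.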
CCT chaperon mod = changes cytosolic chaperonin activity. purified chaperonin ATPase assay, HTRF ADP detection, 30 min. activity change, % (concentration not given with the values), hits read low. hit rate 0.3% among 360,000. AID 651819; in the data active = activity change below about -30%
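TRiC at 40 or 20 nM final (batch-dependent) in 30 mM Tris pH 7.4, 100 mM KCl, 5 mM MgCl2, 1 mM DTT, with compound at single 76 uM and 10 uM ATP, 30 min at 37 deg C. ADP detected by HTRF Transcreener, 665/615 ratio.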
G9a block = inhibitors of human histone lysine methyltransferase G9a; hit rate 8.8% among 350,000; Q96KQ7; Potency, µM (highest dose often 102 µM), for inactives: at the highest dose activity, negative = inhibition, usual class: inhibitors; G9a H3K9 monomethylation, AlphaScreen, 2 h; note: potency is the fitted concentration of half-maximal effect; nearly all actives have a fitted effect of over 75% in size
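Step 1: enzyme (final 20 nM) with compound, 15 min RT. Step 2: substrate peptide 500 nM and SAM 20 uM, 2 h RT. Step 3: anti-H3K9me1 antibody and AlphaScreen beads, 10 min, then plate read.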
MmCpn inh = M. maripaludis TRiC chaperonin inhibition; purified Mm-Cpn ATPase, ADP Transcreener TR-FRET; Potency, µM (doses to about 76.9 µM), for the others: at the top dose activity, negative = inhibition, actives largely listed as inhibitors; hit rate 0.031% among 330,000; note: potency is the fitted concentration of half-maximal effect; nearly all actives have a fitted effect of over 80% in size
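TR-FRET (320 nm excitation; 590 and 665 nm emission) reports ADP made from 10 uM ATP by 25 nM enzyme; compounds were preincubated 10 min, reaction run 30 min, both at 37°C.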
Starred values were filed as active, the others as inactive; ? = inconclusive; . = no result given; [ ] = dose if it differs, or a comment. Sampled rows, rich in hits. Any-hit rate of the full collection: about 10%. Unless noted, calls come from the whole dose curve; as a rule, active = well fitted curve in the direction sought with a large enough effect; inconclusive = small, poorly fitted or top-dose-only effect, or another doubt; inactive = no such curve, though single readings can be large; an effect the other way counts as inactive or inconclusive. Unless noted, % is set by controls: 0 for no effect and ±100 for the full control effect.

SMILES	Sfp inh	PLK1 PBD block	VDR inh	CCT chaperon mod	G9a block	MmCpn inh
CN(C)c1ccc(N=Nc2ccc3ncccc3c2)cc1	.	3%	-2%	-2	.	.
CCN(CC)S(=O)(=O)c1ccc(O)c(NC(=O)COc2ccc(S(=O)(=O)N3CCOCC3)cc2)c1	.	24µM*	?	-1	.	.
COc1cccc(OC)c1C(=O)NCCSC1CCCCC1	17%	27µM*	?	-1	13%	-3%
CCN(C(=O)CSc1nc2ccccc2n1CC(=O)NCc1ccc(OC)cc1)c1ccccc1	.	.	7%	.	-8%[59 µM]	.
O=C1NC(=O)/C(=C\c2ccccc2OCc2ccccc2)S1	10%	?	-9%	3	10%	5%
Cc1cccc2sc(NNC(=O)C3COc4ccccc4O3)nc12 (configuration not stated)	32µM*	-8%	-9%	1	18µM*	1%
COc1ccc(N2CCN(S(=O)(=O)c3ccc(CC(C)C)cc3)CC2)cc1	.	.	-4%	.	-35%[59 µM]	.
O=C(c1csnn1)N1CCC2(CC1)CCN(c1ccccn1)CC2	4%	.	?	.	-1%[12.7 µM]	.
C#CCOCCOCCOCCNc1nc(N2CCN(C(=O)Cn3cc(CC(C)O)nn3)CC2)nc(N2CCN(C(=O)[C@H](C)n3cc(CCCN=C(N)N)nn3)CC2)n1 (some centres not stated)	1%	-16%	?	-3	7.1µM*	-6%
CN(C)Cc1ccccc1-c1nc(N(C)Cc2ccco2)c2ccccc2n1	-11%	.	?	.	.	.
COc1ccc(NC(=O)Nc2cccs2)cc1Cl	45µM*	-11%	-26%	0	?	-1%
CCOC(=O)c1sc(NC(=S)NC(=O)CC(C)C)cc1C	?	27µM*	-30%	-1	-42%	-7%
COCCCNC(=O)c1ccccc1C(F)(F)F	11%	15µM*	?	-2	25%	-1%
Cc1ccccc1-c1nccc(NCc2cccnc2)n1	-7%	.	-9%	.	1%[0.501 µM]	.
CCNc1ccccc(C(=O)/C=C/c2ccc3c(c2)OCO3)c1=O	45µM*	24µM*	?	-2	5µM*	-2%
Cc1ccc(NS(=O)(=O)c2ccc3c(c2)CCCN3C(=O)C2CCC2)c(C)c1	.	.	-6%	.	9%[59 µM]	.
COc1ccc(C(Nc2ccccn2)c2ccc3ccc(C)nc3c2O)cc1C (configuration not stated)	.	.	?	.	8.9µM*	.
COc1ccc(CNC(=O)CCS(=O)(=O)c2cc(Br)cc3c2N(C(=O)C2CC2)CC3)cc1	.	.	-13%	.	6%[59 µM]	.
COc1cc(/C=N\NC(=O)c2ccc(-c3ccccc3)cc2)ccc1OCC(N)=O	-19%	0%	2%	0	0%	0%
C/C1=C2/[N-]C(C(CC(N)=O)[C@@]2(C)CCC(=O)NCC(C)OP(=O)([O-])O[C@H]2[C@@H](O)[C@@H](n3cnc4cc(C)c(C)cc43)O[C@@H]2CO)[C@]2(C)N=C(/C(C)=C3N=C(/C=C4N=C1C(CCC(N)=O)C\4(C)C)[C@@H](CCC(N)=O)[C@]\3(C)CC(N)=O)[C@@H](CCC(N)=O)[C@]2(C)CC(N)=O.CC(=O)O.[Co] (some centres not stated)	-21%	.	10µM*	.	?	.
Cc1ccc(S(=O)(=O)c2ccc(Cl)cc2)cc1S(=O)(=O)N(C)CC(=O)O	17%	-4%	-8%	1	-4%[59 µM]	1%
CC1CCN(CCOCCOc2ccccc2-c2ccccc2)CC1	-14%	2%	-6%	-4	28µM*	0%
COCCOC(=O)C1=C(C)N(c2ccccc2)C(=S)NC1c1ccccc1C(F)(F)F (configuration not stated)	16%	-5%	-7%	-3	-23%	-4%
O=C(Nc1ccc(S(=O)(=O)N2CCCCC2c2cccnc2)cc1)c1ccc(F)cc1 (configuration not stated)	.	.	10%	.	1%[59 µM]	.
Cn1cnnc1SC1CCCCC1NS(=O)(=O)c1ccccc1 (configuration not stated)	12%	-1%	-13%	0	3%[59 µM]	-1%
SMILES	Sfp inh	PLK1 PBD block	VDR inh	CCT chaperon mod	G9a block	MmCpn inh
CCCn1c(C)cc(-c2csc(N)n2)c1C	56µM*	-19%	45%	-3	11µM*	-5%
CCOC(=O)N1CCN(C2=C(NS(=O)(=O)c3ccc(NC(C)=O)cc3)C(=O)c3ccccc3C2=O)CC1	3%	-14%	?	2	28µM*	-6%
N#Cc1cc2c(nc1SCc1ccc(Cl)cc1)CCCC2	?	-9%	13%	-2	?	-2%
O=C(Nc1ccc2oc(-c3cccnc3)nc2c1)c1ccc(-c2ccccc2)o1	.	.	-18%	.	11µM*	.
COc1cc(OC)c([N+](=O)[O-])cc1/C=N/NC(=O)c1ccncc1	35µM*	?	-7%	0	?	1%
CCOC(=O)c1c(-c2ccccc2)csc1NC(=O)CSc1nnc(C)s1	1%	1%	-10%	-1	17%	-13%
O=C(Nc1ccc(F)c(Cl)c1)c1cccnc1	16%	21µM*	?	2	?	-1%
CS(=O)c1ccccc1-c1nc(-c2cccc(Cl)c2)no1 (configuration not stated)	-3%	27µM*	-9%	1	-3%	-1%
Nc1sc2c(c1C(=O)c1ccccc1)CCCC2	50µM*	21µM*	?	-3	?	-1%
N#Cc1nc(COc2ccc(F)cc2)oc1N1CCCC1	-25%	-2%	2%	2	?	-1%
COc1ccccc1OCc1nnc(SCCN2CCOCC2)o1	?	-1%	-7%	0	6.3µM*	-3%
CSCC[C@H](NC(=O)[C@H](Cc1ccccc1)NC[C@@H](NC[C@@H](N)CS)C(C)C)C(=O)O	-24%	.	35µM*	.	20µM*	.
CCOc1ccc(C(CC(=O)O)NC(=O)C2c3ccccc3Oc3ccccc32)cc1 (configuration not stated)	41%	-15%	-15%	0	9%[59 µM]	-2%
CCC(=O)N1N=C(c2ccc(C)o2)CC1c1ccc(Br)cc1 (configuration not stated)	50µM*	-26%	-16%	-1	?	-1%
C=CCN1C(=O)N/C(=C/c2ccc(N3CCOCC3)o2)C1=O	?	.	.	.	32µM*	-1%
O=C(CSc1ccc2nnc(-c3ccccn3)n2n1)N1CCN(c2ccccc2)CC1	-28%	?	-17%	2	50µM*	-1%
CS(=O)(=O)N(CCC#N)Cc1ccc(/C=C2\C(=O)Nc3ccccc32)o1	0%	-11%	-4%	3	45µM*	-9%
CCCSc1cc(NCCOC(=O)CCC)c([N+](=O)[O-])c2nonc12	-18%	17µM*	?	2	?	1%
Cc1ccc(C)c(/C=N/n2cc(-c3ccccc3)[nH]c2=S)c1	4%	-12%	8%	0	4µM*	-4%
